Results taken from PubChem BioAssay (NCI).
This is part of a sample that, as a whole, favours compounds with a hit. Of some 83,000 tested, about 20% had one in any assay.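 Note: values are percent growth. 100 is the growth of untreated cells, values between 100 and 0 indicate rising inhibition; between -100 and 0 indicates cell death.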 Active and inactive are the calls of the source. Rule for the calls: active = growth percent below 10; inactive = the rest.

Legend:
Test in all cases: NCI-60 one-dose screen, 48 h (100 = growth as untreated, 0 = no growth, -100 = all killed)
Settings in all cases: 10 µM unless noted
SR leukemia = tested on: SR leukemia
OVCAR-8 ovarian = tested on: OVCAR-8 ovarian
OVCAR-5 ovarian = tested on: OVCAR-5 ovarian
OVCAR-4 ovarian = tested on: OVCAR-4 ovarian
SK-OV-3 ovarian = tested on: SK-OV-3 ovarian
IGROV1 ovarian = tested on: IGROV1 ovarian
OVCAR-3 ovarian = tested on: OVCAR-3 ovarian
HS 578T breast = tested on: HS 578T breast
NCI/ADR-RES ovarian = tested on: NCI/ADR-RES ovarian
RPMI-8226 leukemia = tested on: RPMI-8226 leukemia

Measured: growth

N#CC1=C(N)Oc2c(sc3c(Br)cccc23)C1c1ccc(F)cc1 (stereo unspecified)
active: SR leukemia 5.83% | OVCAR-3 ovarian 9.66% | NCI/ADR-RES ovarian 9.77%
inactive: OVCAR-8 ovarian 25.3% | OVCAR-5 ovarian 30.9% | OVCAR-4 ovarian 56.4% | SK-OV-3 ovarian 37.4% | IGROV1 ovarian 26.9% | HS 578T breast 42%

COc1ccc(C/C(C)=C(/c2ccc(OCCN3CCCCC3)cc2)c2ccc(OC(=O)NCc3ccccc3)cc2)cc1
active: SR leukemia -58% | OVCAR-8 ovarian -83.5% | OVCAR-5 ovarian -78.6% | OVCAR-4 ovarian -91.4% | SK-OV-3 ovarian -93.7% | IGROV1 ovarian -71.1% | OVCAR-3 ovarian -89.2% | HS 578T breast -57.6% | NCI/ADR-RES ovarian -75.7%

c1ccc(C2=NN[C@H](c3cn(-c4ccccc4)nc3-c3ccccc3)C2)cc1
inactive: SR leukemia 90.9% | OVCAR-8 ovarian 35.6% | OVCAR-5 ovarian 83.6% | OVCAR-4 ovarian 14.8% | IGROV1 ovarian 62.1% | NCI/ADR-RES ovarian 48.9%
active: SK-OV-3 ovarian -1.38% | HS 578T breast -7.83%

CC[C@]12C=CCN3CC[C@@]4(c5cc(NC(=O)CCC(=O)OCc6cn(Cc7ccc(F)cc7)nn6)c(OC)cc5N(C)[C@H]4[C@@](O)(C(=O)OC)[C@@H]1OC(C)=O)[C@@H]32
inactive: SR leukemia 94.2% | OVCAR-8 ovarian 103% | OVCAR-5 ovarian 100% | OVCAR-4 ovarian 98.2% | SK-OV-3 ovarian 90.7% | OVCAR-3 ovarian 104% | HS 578T breast 108% | NCI/ADR-RES ovarian 109%

CN(Cc1ccc(C(F)(F)F)cc1)CC(O)C(=O)Nc1ccc(Cl)cc1 (stereo unspecified)
inactive: OVCAR-5 ovarian 27.9% | OVCAR-4 ovarian 15.6% | SK-OV-3 ovarian 70.7% | HS 578T breast 51.7% | NCI/ADR-RES ovarian 39.3%
active: SR leukemia -31.3% | OVCAR-8 ovarian 6.23% | IGROV1 ovarian 0.563% | OVCAR-3 ovarian -40.7%

COc1ccc(-c2nc3c(c(-c4ccccc4)nn3-c3ccccc3)c(-c3ccc(N4CCOCC4)cc3)c2C#N)cc1
inactive: SR leukemia 110% | OVCAR-8 ovarian 105% | OVCAR-5 ovarian 102% | OVCAR-4 ovarian 106% | SK-OV-3 ovarian 119% | IGROV1 ovarian 109% | OVCAR-3 ovarian 115% | HS 578T breast 106% | NCI/ADR-RES ovarian 111%

O=C(CCC(=O)N/N=C/c1ccccc1O)N/N=C/c1ccccc1O
inactive: RPMI-8226 leukemia 83% | OVCAR-8 ovarian 46.4% | OVCAR-5 ovarian 82.7% | OVCAR-4 ovarian 26.2% | SK-OV-3 ovarian 50.8% | IGROV1 ovarian 48.5% | OVCAR-3 ovarian 23.4% | HS 578T breast 76.9% | NCI/ADR-RES ovarian 46.9%
